Among all 1,300 compounds or so, about 1,100 (85%) were called active. Cut-off read from the data, not from the text of the source: active = inhibition above about 48%; inactive = the rest. So high a share suggests a set chosen from earlier hits. These entries were drawn from the full list.

A short description of this assay: NALP3 inhibitors retested in yeast, confirmation, luminescence, single concentration (AID 435006). As to conditions: yeast expressing human NALP3, luminescence; at 10 µM; active compounds read high.
For the molecule `CCCCCCCCCCCCn1ccc(=N)cc1`, the inhibition (commonly the drop in the measured response relative to a control, in per cent) was 82.9% (active).

With `C[C@]12CCC3C(CC[C@H]4C[C@@H](O)CC[C@]34C)C1CC[C@@H]2O` (stereo partly specified), the inhibition was 57.9% (active).

Regarding `Cc1ccc(-c2nc3ccccc3c(=O)n2-c2ccc(Br)cn2)cc1`, the inhibition was 73.3% (active).

Consider `C[C@]12CCC3C(CC[C@H]4C[C@@H](O)CC[C@]34C)C1C[C@@H](O)[C@H]2O` (stereo partly specified), for which the inhibition is 53% (active).

Consider `Cc1cc2ccccn2c1C(C[N+](=O)[O-])c1c(F)cccc1Cl` (stereo unspecified), for which the inhibition is 72.8% (active).

As to `O=C1/C(=C\c2ccc3c(c2)OCO3)N2CCC1CC2`, the inhibition was 59.5% (active).

For the origin of these results see PubChem BioAssay AID435006 (Sanford-Burnham Center for Chemical Genomics, 2010).
